RXFP1 ag = qHTS Assay for Agonists of the Relaxin Receptor RXFP1. 370,000 compounds, 0.3% hits. HEK293T-RXFP1 cAMP TR-FRET, 30 min; response scale: percent of porcine relaxin response, buffer zero. Potency, µM (titrated, usually from 57.5 µM), for inactives: at the top dose activation, hits mostly activators. Relaxin receptor 1 (Homo sapiens), Q9HBX9; active = well fitted activation curve with a large enough effect; inconclusive = small, poorly fitted or top-dose-only effect; note: potency is the fitted concentration of half-maximal effect; % is set by controls: 0 for no effect and ±100 for the full control effect; nearly all actives have a fitted effect of over 60% in size
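HEK293T cells stably expressing RXFP1 were pretreated with the PDE4 inhibitor Ro 20174, exposed to compounds for 30 min at 37C, lysed, and cAMP was read by TR-FRET. Data normalized to buffer (basal) and 29 nM porcine relaxin (100%).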
gsp antagonist = qHTS for Antagonists of gsp, the Etiologic Mutation Responsible for Fibrous Dysplasia/McCune-Albright Syndrome: qHTS. AID 624288, 2012. 340,000 compounds, 0.4% hits. Potency, µM (top dose mostly 76.9 µM), inactives show top-dose activity change, negative = inhibition, hits mostly inhibitors. gsp-mutant cells, cAMP HTRF, 30 min; calls by dose curve; cell line not stated here;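 note: intracellular cAMP measured with PDE inhibitor Ro 20-1724 present during compound exposure; potency is the fitted concentration of half-maximal effect; % is set by controls: 0 for no effect and ±100 for the full control effect; nearly all actives have a fitted effect of over 65% in size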
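Cells, 2000/well, grown 16–24 h in DMEM 10% FBS with 0.5 mg/ml G418, then compounds plus […] (300 uM addition stock), 30 min at 37C. cAMP read by HTRF (cAMP-d2 and anti-cAMP antibody-K in lysis buffer) after 30 min RT.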
gsp ag = qHTS for Agonist of gsp, the Etiologic Mutation Responsible for Fibrous Dysplasia/McCune-Albright Syndrome: qHTS; gsp mutant cells, cAMP HTRF, 30 min; Potency, µM (highest dose often 76.9 µM), inactives show at the top dose activation (cAMP increase), most hits filed as activators; 340,000 compounds, 0.13% hits; active = well fitted activation curve with a large enough effect; inconclusive = small, poorly fitted or top-dose-only effect, or another doubt; inactive = no such curve, though single readings can be large or run the other way; cell line not stated here;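 note: phosphodiesterase inhibitor Ro 20-1724 added with compounds to block cAMP breakdown; potency is the fitted concentration of half-maximal effect; nearly all actives have a fitted effect of over 60% in size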
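Cells in DMEM/10% FBS with G418 were pretreated with compounds in DMSO plus […] (300 uM stock) for 30 min at 37C. cAMP was measured by HTRF (cAMP-d2 plus anti-cAMP antibody-K) after 30 min at room temperature.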
TSHR antagonist = Antagonists of the Thyroid Stimulating Hormone Receptor: HTS campaign. Thyrotropin receptor (Homo sapiens), P16473. TSHR-expressing cells, TSH-stimulated cAMP HTRF, 2 h; hits give low values. activity change, negative = inhibition, % at 11.5 µM. 330,000 compounds, 0.2% hits. AID 504810, 2011;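 active = activity change below a set negative limit, meaning inhibition stronger than a set level, cut at about -70% in these data; inconclusive = activity change between two set negative limits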; note: % is set by controls: 0 for no effect and ±100 for the full control effect
Target sequence (P16473 whole entry, looked up): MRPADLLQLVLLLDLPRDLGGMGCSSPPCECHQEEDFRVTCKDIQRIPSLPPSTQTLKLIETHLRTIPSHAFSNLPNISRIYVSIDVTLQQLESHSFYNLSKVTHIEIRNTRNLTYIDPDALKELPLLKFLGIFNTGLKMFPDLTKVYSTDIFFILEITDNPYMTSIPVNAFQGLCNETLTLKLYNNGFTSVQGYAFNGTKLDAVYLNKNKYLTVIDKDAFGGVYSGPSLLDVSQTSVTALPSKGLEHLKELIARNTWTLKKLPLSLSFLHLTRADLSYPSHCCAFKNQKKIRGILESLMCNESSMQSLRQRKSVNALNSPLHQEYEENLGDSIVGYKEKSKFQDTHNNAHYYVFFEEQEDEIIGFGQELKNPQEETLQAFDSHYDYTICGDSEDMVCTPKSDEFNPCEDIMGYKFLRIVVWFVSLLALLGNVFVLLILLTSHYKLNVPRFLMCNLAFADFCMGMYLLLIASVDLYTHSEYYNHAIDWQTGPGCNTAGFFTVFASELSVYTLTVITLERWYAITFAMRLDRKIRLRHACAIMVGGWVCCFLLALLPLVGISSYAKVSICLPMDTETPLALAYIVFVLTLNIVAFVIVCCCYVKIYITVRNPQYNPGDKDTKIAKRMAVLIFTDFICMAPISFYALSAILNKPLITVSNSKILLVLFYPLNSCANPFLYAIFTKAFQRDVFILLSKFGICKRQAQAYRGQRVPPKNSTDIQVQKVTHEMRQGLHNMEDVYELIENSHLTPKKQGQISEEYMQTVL
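TSHR-expressing cells, 200/well, pre-treated with compound, then stimulated with EC80 TSH (4nM final) for 2 hours at 37 deg C. cAMP measured by competitive HTRF: anti-cAMP cryptate antibody in lysis buffer plus cAMP-d2, read after 30 minutes at room temperature.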
RXFP1 antag = qHTS Assay for Antagonists of the Relaxin Receptor RXFP1 | HEK293-RXFP1, relaxin-stimulated cAMP HTRF, 30 min; hits give low values | Relaxin receptor 1 (Homo sapiens), Q9HBX9 | activity change, negative = inhibition, % at 57.5 µM | AID 1259400, 2018 | 350,000 compounds, 0.59% hits;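 active = activity change of -60% or lower, but not beyond a set lower limit; inconclusive = change between -60% and -40%, or beyond the set limit; inactive = change above -40%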; note: % is set by controls: 0 for no effect and ±100 for the full control effect
Starred values were filed as active, the others as inactive; ? = inconclusive; nt = not tested or not shown; ! = repeats disagree; [ ] = dose if it differs, or a comment. A selection: hits, their analogues and other compounds. The true share with any hit is near 1%.

SMILES | RXFP1 ag | gsp antagonist | gsp ag | TSHR antagonist | RXFP1 antag
CCn1c(=NC(=O)c2ccc(S(=O)(=O)N3CCCC3)cc2)sc2cc(Br)ccc21 | 26% | nt | nt | nt | nt
CCOC(=O)C1CCCN(C(=O)c2ccc3c(c2)N(Cc2cccc(Cl)c2)C(=O)c2ccccc2S3(=O)=O)C1 (stereo not drawn) | -1% | nt | nt | nt | 11
OCCN(CC(O)COc1ccccc1)CC(O)Cn1ccc2ccccc21 (stereo not drawn) | -1% | 11% | 7% | 6 | 5
CCCCCCCCNc1ncnc2ccccc12 | -2% | 0.89µM* | 5% | ? | -10
CCOc1ccc(/C=N/NC(=O)c2ccc(CSc3nc4ccccc4[nH]3)cc2)cc1 | 0% | -15% | ? | 33 | -3
COc1cc(/C=C2/SC(=S)NC2=O)ccc1OS(=O)(=O)c1ccc(C)cc1 | 2% | ? | 5%[15.4 µM] | ? | ?
Fc1ccc(C2CC(c3ccccc3)Nc3ncnn32)cc1 (stereo not drawn) | 0% | 11µM* | 8% | 17 | nt
CC(C)CC(=O)Nc1cccc(C(=O)Nc2ccccc2C(=O)O)c1 | 1% | 32µM* | 12% | -3 | -17
CCOC(=O)c1cccc(OCC(O)CNCCOc2ccccc2F)c1 (stereo not drawn) | 2% | 19% | -32% | -106* | -27
CCOC(=O)c1sc2nc(C)nc(SCC(=O)N(C)C3CCS(=O)(=O)C3)c2c1C (stereo not drawn) | 12% | 8% | 16µM* | 7 | 0
CCOC(=O)c1c(S(=O)(=O)NCC(=O)Nc2cccc(CC)c2)c(C)n(C)c1C | -1% | nt | nt | nt | 2
Cc1cccc2c(=O)cc(CSc3ccccc3NC(=O)C(C)(C)C)[nH]c12 | -4% | nt | nt | nt | -2
O=C(C1CC1)N1N=C(c2ccncc2)CC1(O)C(F)(F)F (stereo not drawn) | 0% | -1% | -20% | 0 | -62*
Cn1c2c(c(=O)n3ncnc13)CCCC2 | 22µM* | 15% | 31%[15.4 µM] | 10 | -10
Cc1cccc(N2CCN(C(=O)c3ccc4c(c3)N(Cc3cccc(Cl)c3)C(=O)c3ccccc3S4=O)CC2C)c1 (stereo not drawn) | -1% | nt | nt | nt | -16
CCN(CC)C(=O)c1ccc2c(=O)n(CCOC)c(=S)[nH]c2c1 | -2% | -3% | 15% | 1 | 7
CCOc1ccccc1NC(=O)COC(=O)C(CC)c1ccccc1 (stereo not drawn) | 1% | 10µM* | 25% | -3 | -11
O=C(COc1ccccc1)NNc1c2ccccc2nc2ccccc12 | 0% | 40µM* | -51% | ? | -25
CCOC(=O)C1CCN(C(=O)c2nn(-c3ccc(OC)cc3)c(=O)c3c2c2ccccc2n3C)CC1 | 5% | nt | nt | nt | -3
CCc1ccc(N(CC)C(=O)c2ccc3c(Cl)c4c(nc3c2)CCC4)cc1 | 2% | -29% | -33% | -6 | -76*
CCC(NC(=O)Nc1nnc(C(F)(F)F)s1)(C(F)(F)F)C(F)(F)F | 1% | 4.5µM* | 0% | -87* | -2
Cc1cnc(NC(=O)Cc2ccccc2Cl)s1 | 2% | 6% | -39% | -10 | -64*
Clc1ccc(CN2CCc3c([nH]c4ccccc34)C2)cc1Cl | 0% | -1% | -59% | -9 | -64*
O=C(C[n+]1ccccc1)N/N=C/c1cc(Br)cc(Br)c1O | 0% | 22% | -14%[15.4 µM] | 18 | ?
CCc1ccc(NC(=O)C2CCN(S(=O)(=O)c3c(C)noc3/C=C/c3cccs3)CC2)cc1 | 2% | nt | nt | nt | 2
SMILES | RXFP1 ag | gsp antagonist | gsp ag | TSHR antagonist | RXFP1 antag
Cc1ccc(NC(=O)C2CCC(CNS(=O)(=O)c3cccs3)CC2)cc1C (stereo not drawn) | 1% | nt | nt | nt | ?
CN(Cc1ccccc1)C(=O)c1ccccc1N(C)S(=O)(=O)c1ccccc1 | 1% | -11% | 19%[15.4 µM] | -12 | -62*
Cc1ccc(CNC(=O)COCc2cc(-c3cccs3)on2)cc1 | 0% | nt | nt | nt | -34
OCC1O[C@H]([S-])[C@H](O)[C@@H](O)[C@@H]1O.[Au+] (stereo partly drawn) | nt | nt | nt | -18 | nt
COC(=O)c1ccc2c(=O)n(-c3ccccc3)c(=S)[nH]c2c1 | -1% | -13% | -33% | -12 | -99*
CCC1(c2ccccc2)SCC(c2ccccc2)=NC1=O (stereo not drawn) | nt | -15% | 3% | nt | -62*
CC[C@@]1(O)C(=O)OCc2c1cc1n(c2=O)Cc2c-1nc1ccccc1c2/C=N/OC(C)(C)C | nt | nt | nt | nt | -18
O=C(O)c1ccnc2c(O)cccc12 | 0% | nt | nt | 23 | nt
Cc1ccc(C(C)(C)C)cc1S(=O)(=O)Nc1cccc(C(=O)N2CCN(c3ccccn3)CC2)c1 | 1% | 40µM* | -19% | -8 | ?
Cc1c(N=Nc2c(-c3ccc([N+](=O)[O-])cc3)[nH]n(C(N)=S)c2=O)cccc1[N+](=O)[O-] | -2% | 8.9µM* | -16% | -43 | -24
Cc1cc(C)c(NC(=O)c2ncoc2-c2ccco2)c(C)c1 | 0% | nt | nt | nt | nt
O=C1c2ccccc2NC(c2ccc(Br)s2)N1O (stereo not drawn) | nt | -2% | 16µM* | nt | -1
COc1ccc2c(CNC3CCC(C)CC3)c(C(=O)O)n(Cc3ccccc3)c2c1 (stereo not drawn) | -1% | nt | nt | nt | nt
NS(=O)(=O)c1ccc(CCNC(=O)c2cc3ccccc3s2)cc1 | 16% | -10% | -6%[15.4 µM] | -103* | -18
O=C(COc1ccc(Cl)cc1Cl)NCC1(N2CCOCC2)CCCCC1 | nt | -17% | -22%[15.4 µM] | 6 | -16
CCc1ccc(NC(=O)c2ccc3c(=O)n4c(nc3c2)CCCCC4)cc1 | 3% | ? | 9% | -28 | -14
COc1ccc(C(=O)Nc2ccccc2C(=O)O)cc1NC(=O)C(c1ccccc1)c1ccccc1 | 0% | 40µM* | -2% | -28 | -24
Cn1c(N)c(Sc2ccccc2[N+](=O)[O-])c(=O)n(C)c1=O | 0% | 7% | 4% | -112* | -23
CC1CCCN(S(=O)(=O)c2ccc3c(c2)c(=O)nc2ccc(Cl)cn23)C1 (stereo not drawn) | 1% | 40µM* | ? | -16 | 40
CCCS(=O)(=O)c1nc(S(=O)(=O)c2ccc(C)cc2)c(N2CC(C)OC(C)C2)s1 (stereo not drawn) | 25% | -7% | ? | 23 | 17
COc1ccc(S(=O)(=O)N2CCCN(CC(=O)Nc3ccc(OC)cc3OC)CC2)cc1 | 0% | nt | nt | nt | -8
O=C(Oc1ccc(N(C(=O)c2ccncc2)S(=O)(=O)c2ccc(Cl)cc2)cc1)c1ccncc1 | -2% | 0% | -8% | -6 | -4
CCOC(=O)c1ccc(NC(=O)CCc2nc(-c3ccccc3)no2)cc1 | -1% | 40µM* | -19% | -18 | -17
COc1ccc(CSc2nc(O)cc(=O)n2CC(C)C)cc1F | 0% | nt | -2%[15.4 µM] | 12 | -15

Compound activity (PubChem)
